CHO-K1 Ca antag: counter-screen for M1 antagonists: effect in parental CHO-K1 cells. inhibition, % at 3 µM. ATP-induced calcium, Fluo-8 fluorescence. 360,000 tested, 0.6% active;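 active = inhibition above a per-plate cutoff, the plate's mean sample inhibition plus 3 SD, cut at about 24% in these data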;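 also: 0% = DMSO plus EC80 ATP and 100% = DMSO alone without ATP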
CHRM1 PAM: human M1 muscarinic receptor positive allosteric modulators, primary screen, CHO-K1 cells, Fluo-8 calcium fluorescence, 1536-well. Muscarinic acetylcholine receptor M1 (Homo sapiens), P11229. CHO-K1 hM1, ACh EC20; 0% = ACh EC20, 100% = maximal ACh. activation, % at 3 µM. 360,000 tested, 0.088% active; in the data active = activation above about 19%, passing the limit was not always enough
Target sequence (P11229 whole entry, looked up): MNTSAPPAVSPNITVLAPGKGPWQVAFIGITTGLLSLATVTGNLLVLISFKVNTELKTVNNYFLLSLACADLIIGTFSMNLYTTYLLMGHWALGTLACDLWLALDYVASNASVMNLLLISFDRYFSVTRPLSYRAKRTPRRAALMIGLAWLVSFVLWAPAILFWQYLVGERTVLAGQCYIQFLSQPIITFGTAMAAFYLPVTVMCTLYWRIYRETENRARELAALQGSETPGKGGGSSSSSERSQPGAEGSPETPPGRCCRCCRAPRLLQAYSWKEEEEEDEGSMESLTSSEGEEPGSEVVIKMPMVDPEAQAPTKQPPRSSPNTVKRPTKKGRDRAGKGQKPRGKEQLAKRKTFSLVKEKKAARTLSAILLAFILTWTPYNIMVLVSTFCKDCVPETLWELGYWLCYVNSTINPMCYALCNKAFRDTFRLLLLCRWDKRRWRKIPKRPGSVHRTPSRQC
CHO-K1 Ca ag: counter-screen for M1 agonists: effect in parental CHO-K1 cells. Fluo-8 calcium fluorescence; scaled to maximal ATP response, vehicle zero. 360,000 tested, 0.48% active. AID 602248, 2012. activation, % at 3 µM; in the data active = activation above about 15%;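 also: untransfected CHO-K1 host cells lacking M1 receptor as counterscreen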
M1 ag: human M1 muscarinic receptor agonists, primary screen, Fluo-8 calcium fluorescence, CHO-K1 cells, HTS | Muscarinic acetylcholine receptor M1 (Homo sapiens), P11229 | CHO-K1 hM1, agonist mode; 0% DMSO, 100% acetylcholine EC100 | activation, % at 3 µM | 360,000 tested, 0.33% active | AID 588814, 2011;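 active = activation above the run's mean compound activation plus 3 SD, cut at about 16% in these data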;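 also: peak over basal fluorescence ratio within a 140 s kinetic read after compound addition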
M1 antag: human M1 muscarinic receptor antagonists, primary screen, CHO-K1 cells, Fluo-8 calcium fluorescence, 1536-well. AID 588852, 2011. inhibition, % at 3 µM. 360,000 tested, 1.3% active. Muscarinic acetylcholine receptor M1 (Homo sapiens), P11229. CHO-K1 hM1, ACh EC80 antagonist;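 active = percent inhibition above its own plate's cutoff, namely the mean of that plate's compound wells plus 3 SD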;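 also: peak over basal fluorescence ratio during 140 s after agonist addition; 0% = ACh EC80 plus DMSO and 100% = DMSO alone without agonist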
M1 PAM parental: nonselective calcium activators in parental CHO-K1 cells, primary screen, counter-screen for M1 PAM project, cell-based, Fluo-8 calcium fluorescence, full deck, 1536-well | ATP EC20; 0% at ATP EC20, 100% at ATP max | activation, % at 3 µM | 360,000 tested, 0.02% active | AID 602247, 2012;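 active = activation above the run cutoff, the mean activation of all test compounds plus 3 SD, cut at about 40% in these data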;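 also: peak over basal fluorescence ratio in a 140 s read after ATP addition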
Starred values were filed as active, the others as inactive. The list is not random: actives were taken first. Their share in the collection is about 2.3%.

O=S(=O)(c1ccc2c(c1)OCCCO2)N1CCNCC1 was read as CHO-K1 Ca antag -14, CHRM1 PAM 9, CHO-K1 Ca ag 0, M1 ag -5, M1 antag -8 and M1 PAM parental 15.
Screening CN1CCN(c2ccc(CNC(=O)c3ccco3)cc2)CC1 returned CHO-K1 Ca antag 6, CHRM1 PAM 4, CHO-K1 Ca ag 18*, M1 ag -5, M1 antag -5 and M1 PAM parental 6.
C[C@@H]1CN([C@@H](C)CO)C(=O)CCCn2nncc2CO[C@H]1CN(C)S(=O)(=O)c1cccc(C#N)c1 was read as CHO-K1 Ca antag -4, CHRM1 PAM 2, CHO-K1 Ca ag 1, M1 ag -8, M1 antag -8 and M1 PAM parental 21.
For CC(C)N(CCNCC(O)COc1ccc(C(C)(C)c2ccccc2)cc1)C(C)C (stereo not given) the results were CHO-K1 Ca antag -5, CHRM1 PAM -19, CHO-K1 Ca ag 6, M1 ag -4, M1 antag 34* and M1 PAM parental 11.
Cc1ccc(NC(=O)c2nc(S(=O)(=O)Cc3ccccc3C)ncc2Cl)cc1C was read as CHO-K1 Ca antag 26*, CHRM1 PAM 7, CHO-K1 Ca ag 0, M1 ag -3, M1 antag 10 and M1 PAM parental -20.
For C=CC(=O)Nc1ccc(N(C)c2ccnc(Nc3ccc(N4CCN(C)CC4)cc3)n2)cc1 the results were CHO-K1 Ca antag -6, CHRM1 PAM -32, CHO-K1 Ca ag 0, M1 ag -11, M1 antag 56* and M1 PAM parental 17.
CC(C)[C@H](NC(=O)c1ccccc1)C(=O)OCC(=O)Nc1sccc1C(N)=O was read as CHO-K1 Ca antag -11, CHRM1 PAM -2, CHO-K1 Ca ag 3, M1 ag 5, M1 antag -4 and M1 PAM parental 10.
COc1ccc(-c2ccc(C(=O)N3CCOCC3)c3occc23)c(C)c1 was read as CHO-K1 Ca antag -2, CHRM1 PAM -13, CHO-K1 Ca ag 6, M1 ag 2, M1 antag 19 and M1 PAM parental -12.
Screening CCCOc1cc(N(CC)CC)ccc1/C=C(/C#N)c1nc2ccc(C)cc2[nH]1 returned CHO-K1 Ca antag 35*, CHRM1 PAM -12, CHO-K1 Ca ag 17*, M1 ag 11, M1 antag 39* and M1 PAM parental -4.
For CCOC(=O)c1ccc(-n2c(C)nc3ccc(Br)cc3c2=O)cc1 the results were CHO-K1 Ca antag -16, CHRM1 PAM -8, CHO-K1 Ca ag 1, M1 ag -7, M1 antag 3 and M1 PAM parental 11.
`CC(C)(C)CC(=O)Nc1cc2c3c(c1)CCC(=O)N3CCC2` gave CHO-K1 Ca antag -1, CHRM1 PAM 10, CHO-K1 Ca ag 1, M1 ag -1, M1 antag -13 and M1 PAM parental -22.
Screening Cc1csc2ncnc(NNC(=O)c3ccc(Cl)cc3)c12 returned CHO-K1 Ca antag 8, CHRM1 PAM -21, CHO-K1 Ca ag 19*, M1 ag 4, M1 antag 43* and M1 PAM parental -12.
`Cc1noc(C)c1CCC(=O)NC1CCCN(Cc2ccc(CC(C)C)cc2)C1` (stereo not given) gave CHO-K1 Ca antag -9, CHRM1 PAM -22, CHO-K1 Ca ag 3, M1 ag -5, M1 antag 54* and M1 PAM parental -13.
For O=[N+]([O-])c1cc([N+](=O)[O-])c2c(=Nc3ccccc3)n(-c3ccccc3)n(O)c2c1 the results were CHO-K1 Ca antag -15, CHRM1 PAM -6, CHO-K1 Ca ag 2, M1 ag -5, M1 antag 9 and M1 PAM parental 22.
CC(C)=CCCC(C)CN(C)CCc1ccccn1 (stereo not given) was read as CHO-K1 Ca antag -3, CHRM1 PAM -19, CHO-K1 Ca ag 0, M1 ag -8, M1 antag 42* and M1 PAM parental -7.
CC(C)CN(CCNC(=O)CN1C(=O)CSc2ccc(S(=O)(=O)N3CCOCC3)cc21)CC(C)C was read as CHO-K1 Ca antag 0, CHRM1 PAM -10, CHO-K1 Ca ag -1, M1 ag -6, M1 antag 40* and M1 PAM parental -3.
For CCCOc1ccc(C(=O)NC(=S)NNC(=O)c2c(-c3ccccc3)noc2C)cc1 the results were CHO-K1 Ca antag 12, CHRM1 PAM -23, CHO-K1 Ca ag 33*, M1 ag 97*, M1 antag 62* and M1 PAM parental -32.
Screening Cc1cc(O)ccc1C1(c2ccc(O)cc2C)OC(=O)c2ccccc21 returned CHO-K1 Ca antag 13, CHRM1 PAM 6, CHO-K1 Ca ag 6, M1 ag 15, M1 antag -27 and M1 PAM parental 10.
For O=C(/C=C/c1ccccc1)c1ccc2c(c1)OCO2 the results were CHO-K1 Ca antag -4, CHRM1 PAM 17, CHO-K1 Ca ag 1, M1 ag -2, M1 antag -4 and M1 PAM parental 16.
`CC1(C(=O)NCc2ccco2)Cc2c(-c3ccccc3)ccnc2O1` (stereo not given) gave CHO-K1 Ca antag 4, CHRM1 PAM 5, CHO-K1 Ca ag 0, M1 ag -3, M1 antag -5 and M1 PAM parental 1.
NCC/C=C1/c2ccccc2CSc2ccccc21 was read as CHO-K1 Ca antag -4, CHRM1 PAM -22, CHO-K1 Ca ag 1, M1 ag -6, M1 antag 69* and M1 PAM parental 4.
CCN(CC)C(=O)[C@H]1C[C@H](CC(=O)NCc2ccc(OC)c(OC)c2)C(=O)N2CCc3c([nH]c4ccc(Cl)cc34)[C@]12C was read as CHO-K1 Ca antag -6, CHRM1 PAM 7, CHO-K1 Ca ag 2, M1 ag -8, M1 antag -10 and M1 PAM parental 20.
Cc1cccc(NC(=O)CN(CC2CCCO2)C(=O)c2oc3ccccc3c2C)c1C (stereo not given) was read as CHO-K1 Ca antag -17, CHRM1 PAM 0, CHO-K1 Ca ag 3, M1 ag 0, M1 antag 5 and M1 PAM parental 11.
`COc1ccccc1N1CCN(Cc2nc(-c3ccc(F)cc3)oc2C)CC1` gave CHO-K1 Ca antag 2, CHRM1 PAM 0, CHO-K1 Ca ag 3, M1 ag -9, M1 antag 3 and M1 PAM parental 16.
For CCCSC(=S)c1c(C)[nH]n(-c2ccccc2)c1=O the results were CHO-K1 Ca antag -4, CHRM1 PAM -17, CHO-K1 Ca ag 16*, M1 ag 8, M1 antag 21 and M1 PAM parental -4.
`COc1ccc(C(=O)CN2C(=O)NC3(CCCCC3)C2=O)cc1OC` gave CHO-K1 Ca antag 13, CHRM1 PAM 10, CHO-K1 Ca ag 19*, M1 ag -2, M1 antag -1 and M1 PAM parental -2.

Screening results deposited in PubChem BioAssay by The Scripps Research Institute Molecular Screening Center.
